# About 2,000 (36%) of roughly 5,500 compounds were called active. About 18% were inconclusive and are not listed. This is one part of the list. A number with no mark means an inactive call. No stated cut-off is given here; in the data, active means normalized growth mostly below about 0.91 (no sharp cut-off); inconclusive means no clear call, values can overlap the other calls; inactive means mostly above about 0.92.
# Test: chemical genetic growth profiling, strain panel (AID 1159580);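 further: tested at 20 µM; growth read once vehicle control cultures reached saturation at 30 °C; 1 = growth at the plate median or of vehicle wells; lower values mean less growth of the strain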
# Conditions: S. cerevisiae deletion strains, growth OD
# [1] = locus YAL040C, strain CLN3, active compounds read low
# [2] = locus YCL061C, strain MRC1 (second series), active compounds read low
# [3] = locus YDR363W, strain ESC2, active compounds read low
# [4] = locus YER002W, strain NOP16, active compounds read low
# [5] = locus YGR229C, strain SMI1, active compounds read low
# [6] = locus YNL175C, strain NOP13, active compounds read low
# [7] = locus YNL197C, strain WHI3, active compounds read low
# [8] = locus YNL224C, strain SQS1, active compounds read low
# [9] = locus YOR083W, strain WHI5 (second series), active compounds read low
compound,measurement,setting,value
CCCCN1CCC(n2c(=O)[nH]c3ccccc32)CC1,normalized growth,[1],1.01
same,normalized growth,[2],1.01
same,normalized growth,[3],1.02
same,normalized growth,[4],0.994
same,normalized growth,[5],1.01
same,normalized growth,"locus YJR075W, strain HOC1, active compounds read low",1.02
same,normalized growth,"locus YMR263W, strain SAP30, active compounds read low",1
same,normalized growth,"locus YNL153C, strain GIM3, active compounds read low",0.952
same,normalized growth,[6],1.01
same,normalized growth,[7],1.03
same,normalized growth,[8],0.988
same,normalized growth,[9],1.01
O=c1[nH]c2ccccc2n1CCCN1CCC(n2c(=O)[nH]c3cc(Cl)ccc32)CC1,normalized growth,"locus YAL013W, strain DEP1, active compounds read low",0.982
same,normalized growth,"locus YAL021C, strain ccr4, active compounds read low",0.982
same,normalized growth,"locus YAL026C, strain drs2, active compounds read low",1.01
same,normalized growth,"locus YAL030W, strain snc1, active compounds read low",0.991
same,normalized growth,[1],1
same,normalized growth,"locus YBL061C, strain skt5, active compounds read low",0.981
same,normalized growth,"locus YBR009C, strain hhf1, active compounds read low",0.967
same,normalized growth,"locus YBR023C, strain chs3, active compounds read low",0.982
same,normalized growth,"locus YBR171W, strain sec66, active compounds read low",0.979
same,normalized growth,"locus YBR231C, strain swc5, active compounds read low",0.945
same,normalized growth,"locus YBR279W, strain paf1, active compounds read low",0.992
same,normalized growth,"locus YCL011C, strain gbp2, active compounds read low",0.987
same,normalized growth,"locus YCL016C, strain dcc1, active compounds read low",0.989
same,normalized growth,[2],1.01
same,normalized growth,"locus YCL069W, strain vba3, active compounds read low",0.978
same,normalized growth,"locus YCR088W, strain abp1, active compounds read low",0.983
same,normalized growth,"locus YDL005C, strain med2, active compounds read low",0.971
same,normalized growth,"locus YDL040C, strain nat1, active compounds read low",0.959
same,normalized growth,"locus YDR001C, strain nth1, active compounds read low",0.969
same,normalized growth,"locus YDR069C, strain doa4, active compounds read low",0.971
same,normalized growth,"locus YDR137W, strain rgp1, active compounds read low",1.05
same,normalized growth,"locus YDR159W, strain sac3, active compounds read low",0.956
same,normalized growth,"locus YDR195W, strain ref2",0.979
same,normalized growth,"locus YDR297W, strain sur2, active compounds read low",0.984
same,normalized growth,"locus YDR334W, strain swr1, active compounds read low",0.976
same,normalized growth,"locus YDR335W, strain msn5, active compounds read low",0.961
same,normalized growth,[3],1
same,normalized growth,"locus YDR392W, strain spt3, active compounds read low",0.942
same,normalized growth,"locus YEL003W, strain gim4, active compounds read low",0.976
same,normalized growth,"locus YEL037C, strain rad23, active compounds read low",0.974
same,normalized growth,"locus YEL061C, strain CIN8 (second series), active compounds read low",0.98
same,normalized growth,[4],0.997
same,normalized growth,"locus YER015W, strain faa2, active compounds read low",0.976
same,normalized growth,"locus YER016W, strain bim1, active compounds read low",1
same,normalized growth,"locus YER111C, strain swi4, active compounds read low",0.976
same,normalized growth,"locus YER155C, strain BEM2 (second series), active compounds read low",0.863 (active)
same,normalized growth,"locus YFR010W, strain ubp6, active compounds read low",0.951
same,normalized growth,"locus YGL167C, strain pmr1, active compounds read low",0.964
same,normalized growth,"locus YGL173C, strain kem1, active compounds read low",0.964
same,normalized growth,"locus YGL227W, strain vid30, active compounds read low",0.972
same,normalized growth,"locus YGL240W, strain doc1, active compounds read low",0.927
same,normalized growth,"locus YGL253W, strain hxk2, active compounds read low",1.01
same,normalized growth,"locus YGR078C, strain PAC10, active compounds read low",1.01
same,normalized growth,[5],1.01
same,normalized growth,"locus YHR013C, strain ard1, active compounds read low",0.965
same,normalized growth,"locus YHR027C, strain rpn1, active compounds read low",0.997
same,normalized growth,"locus YHR030C, strain SLT2, active compounds read low",1.02
same,normalized growth,"locus YHR079C, strain IRE1, active compounds read low",0.994
same,normalized growth,"locus YHR142W, strain chs7, active compounds read low",0.981
same,normalized growth,"locus YJL092W, strain hpr5, active compounds read low",0.965
same,normalized growth,"locus YJL095W, strain BCK1 (second series), active compounds read low",0.982
same,normalized growth,"locus YJL095W, strain BCK1, active compounds read low",0.997
same,normalized growth,"locus YJL115W, strain asf1, active compounds read low",0.994
same,normalized growth,"locus YJL129C, strain trk1, active compounds read low",0.916
same,normalized growth,"locus YJL154C, strain vps35, active compounds read low",0.958
same,normalized growth,"locus YJL164C, strain tpk1, active compounds read low",0.997
same,normalized growth,"locus YJL166W, strain qcr8, active compounds read low",0.929
same,normalized growth,"locus YJL187C, strain SWE1, active compounds read low",0.978
same,normalized growth,"locus YJR066W, strain TOR1, active compounds read low",0.932
same,normalized growth,"locus YKL160W, strain elf1, active compounds read low",0.964
same,normalized growth,"locus YKR026C, strain gcn3, active compounds read low",0.982
same,normalized growth,"locus YKR091W, strain srl3, active compounds read low",0.984
same,normalized growth,"locus YLL001W, strain dnm1, active compounds read low",0.917
same,normalized growth,"locus YLL026W, active compounds read low",0.969
same,normalized growth,"locus YLL041C, strain sdh2, active compounds read low",0.988
same,normalized growth,"locus YLR027C, strain aat2, active compounds read low",0.972
same,normalized growth,"locus YLR113W, strain HOG1, active compounds read low",1
same,normalized growth,"locus YLR221C, strain rsa3, active compounds read low",1.01
same,normalized growth,"locus YLR258W, strain gsy2, active compounds read low",0.998
same,normalized growth,"locus YLR262C, strain YPT6 (second series), active compounds read low",0.999
same,normalized growth,"locus YLR320W, strain mms22, active compounds read low",1
same,normalized growth,"locus YLR342W, strain FKS1, active compounds read low",0.933
same,normalized growth,"locus YLR357W, strain rsc2, active compounds read low",0.937
same,normalized growth,"locus YLR370C, strain arc18, active compounds read low",0.966
same,normalized growth,"locus YLR384C, strain iki3, active compounds read low",0.978
same,normalized growth,"locus YML120C, strain ndi1, active compounds read low",0.962
same,normalized growth,"locus YMR058W, strain fet3, active compounds read low",0.959
same,normalized growth,"locus YMR125W, strain sto1, active compounds read low",1.02
same,normalized growth,"locus YMR129W, active compounds read low",0.982
same,normalized growth,"locus YMR205C, strain PFK2, active compounds read low",0.978
same,normalized growth,"locus YMR231W, strain pep5, active compounds read low",0.977
same,normalized growth,"locus YMR307W, strain GAS1, active compounds read low",0.992
same,normalized growth,"locus YNL071W, strain lat1, active compounds read low",0.989
same,normalized growth,[6],1.01
same,normalized growth,"locus YNL183C, strain NPR1, active compounds read low",0.955
same,normalized growth,[7],1.02
same,normalized growth,"locus YNL209W, strain ssb2, active compounds read low",0.992
same,normalized growth,[8],1
same,normalized growth,"locus YNL248C, strain rpa49, active compounds read low",0.996
same,normalized growth,"locus YNL322C, strain KRE1 (second series), active compounds read low",0.975
same,normalized growth,"locus YNR049C, strain mso1, active compounds read low",0.983
same,normalized growth,"locus YOR001W, strain rrp6, active compounds read low",0.952
same,normalized growth,"locus YOR070C, strain gyp1, active compounds read low",0.991
same,normalized growth,"locus YOR080W, strain dia2, active compounds read low",0.96
same,normalized growth,[9],0.926
same,normalized growth,"locus YOR083W, strain WHI5, active compounds read low",0.911
same,normalized growth,"locus YOR106W, strain vam3, active compounds read low",0.927
same,normalized growth,"locus YOR231W, strain MKK1, active compounds read low",1.01
same,normalized growth,"locus YOR265W, strain rbl2, active compounds read low",0.986
same,normalized growth,"locus YOR270C, strain vph1, active compounds read low",0.936
same,normalized growth,"locus YOR290C, strain snf2, active compounds read low",0.988
same,normalized growth,"locus YPL051W, strain arl3, active compounds read low",0.971
same,normalized growth,"locus YPL078C, strain atp4, active compounds read low",0.926
same,normalized growth,"locus YPL106C, strain sse1, active compounds read low",0.998
same,normalized growth,"locus YPL240C, strain hsp82, active compounds read low",0.997
same,normalized growth,"locus YPL241C, strain CIN2, active compounds read low",1.01
same,normalized growth,"locus YPL256C, strain CLN2, active compounds read low",0.995

# Reference: PubChem BioAssay AID1159580 (chemical genetic matrix, 2015)
